# Screens as filed in PubChem.
# Shown are actives, neighbours in structure and some others; about 19% of the full set was active somewhere.
# TDP1 cell noCPT – qHTS for Inhibitors of human tyrosyl-DNA phosphodiesterase 1 (TDP1): qHTS in cells in absence of CPT; DT40 Tdp1-/- hTDP1 cells, no CPT, ATP luminescence, 48 h; Potency, µM (top dose mostly 46.2 µM), without a hit: at the highest dose activity change, negative = growth inhibition, usual class: inhibitors; hit rate 15% among 420,000; further: potency means the concentration at half of the fitted maximal effect; nearly all actives have a fitted effect of over 55% in size
#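 Growth of hTDP1-complemented DT40 Tdp1-knockout cells is measured by ATP luminescence after at least 48 hr compound exposure at 37 °C, with DMSO substituting for the 20 nM CPT used in the parallel screen.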
# IL-1B inflam inh – inhibitors of inflammasome signaling (IL-1 beta secretion); THP-1 LPS/ATP IL-1B secretion, AlphaLISA, 16 h; stronger effect = lower value; activity change, % at 57.5 µM; hit rate 4.7% among 360,000; AID 743279; in the data active means activity change below about -50%; inconclusive means mostly about -30% to -49%
#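 Secreted IL-1B measured by AlphaLISA bead assay after 16 h compound exposure of THP-1 cells; compounds (final up to 57.5 uM) added 1 h before LPS (250 ng/mL) and ATP (1.25 mM) stimulation; lower signal means less secretion.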
# ELG1 repair inh – inhibitors of ELG1-dependent DNA repair in HEK293T cells; hit rate 2.3% among 330,000; Potency, µM (highest dose often 46.1 µM), for inactives: top-dose activity change, negative = inhibition, actives largely listed as inhibitors; HEK293T ELG1-luciferase reporter, luminescence, 16 h; DNA damage induced by 5-fluorouridine; further: potency means the concentration at half of the fitted maximal effect; nearly all actives have a fitted effect of over 55% in size
#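 Overnight (16 hr) co-exposure of 2,000 cells/well to 5-fluorouridine and compound at 37 °C preceded detection. Luciferase was quantified via ONE-Glo luminescence; loss of signal denotes inhibition.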
# Giardia kill – kills Giardia lamblia; Giardia lamblia trophozoite viability; activity change, % at 7.66 µM, hits read low; hit rate 0.15% among 340,000; AID 540267; in the data active means activity change below about -80%; inconclusive means between about -30% and that limit;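 further: parasites exposed to compound for two days anaerobically before the ATP read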
#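 Media and compound were dispensed first, then trophozoites at 100 cells/well; plates sat 48 hrs at 37 deg C without oxygen before ATP luminescence reagent was added and read after 15-30 min at room temperature.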
# TDP1 inh – inhibitors of human tyrosyl-DNA phosphodiesterase TDP1; Q9NUW8; recombinant TDP1, AlphaScreen DNA substrate cleavage; Potency, µM (titrated, usually from 130 µM), inactives show top-dose activity change, negative = inhibition, usual class: inhibitors; hit rate 0.28% among 350,000; further: potency means the concentration at half of the fitted maximal effect; nearly all actives have a fitted effect of over 40% in size
# Target sequence (Q9NUW8 whole entry, looked up): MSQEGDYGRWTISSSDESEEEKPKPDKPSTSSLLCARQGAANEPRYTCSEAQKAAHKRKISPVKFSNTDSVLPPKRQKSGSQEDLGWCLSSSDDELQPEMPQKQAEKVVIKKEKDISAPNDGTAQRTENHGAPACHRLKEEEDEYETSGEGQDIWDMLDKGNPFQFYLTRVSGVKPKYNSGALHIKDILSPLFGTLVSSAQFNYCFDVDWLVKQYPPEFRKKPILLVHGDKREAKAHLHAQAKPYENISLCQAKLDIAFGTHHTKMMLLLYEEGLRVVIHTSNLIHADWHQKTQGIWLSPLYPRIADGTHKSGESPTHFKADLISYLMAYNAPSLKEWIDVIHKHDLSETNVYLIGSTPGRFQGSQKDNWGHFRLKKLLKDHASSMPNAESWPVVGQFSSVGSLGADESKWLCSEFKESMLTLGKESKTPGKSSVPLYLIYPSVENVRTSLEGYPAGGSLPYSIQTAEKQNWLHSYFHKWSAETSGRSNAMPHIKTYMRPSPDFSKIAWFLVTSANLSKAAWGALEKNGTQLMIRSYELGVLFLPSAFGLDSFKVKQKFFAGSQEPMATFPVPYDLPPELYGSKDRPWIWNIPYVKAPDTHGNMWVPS
#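 Steps: enzyme plus compound, 15 min RT; add biotin/phosphotyrosine-FITC oligonucleotide (15 nM final), react 5 min; add donor/acceptor beads (10 ug/ml final), 10 min; read AlphaScreen. Tdp1 at 1 nM final.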
# TDP1 cell CPT – growth inhibition of DT40 Tdp1-/-;hTDP1 cells with camptothecin (screen for TDP1 inhibitors) | chicken DT40 Tdp1-/-;hTDP1 cells + 20 nM CPT, ATP luminescence, 48 h | Potency, µM (top dose mostly 46.2 µM), without a hit: top-dose activity change, negative = growth inhibition, usual class: inhibitors | hit rate 12% among 420,000 | AID 686979; further: potency means the concentration at half of the fitted maximal effect; nearly all actives have a fitted effect of over 55% in size
#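 Chicken DT40 Tdp1-/- cells stably complemented with human TDP1 were seeded at 400 cells/well in medium containing 20 nM camptothecin, exposed to pin-transferred compounds, and grown at 37 °C for at least 48 hr. Viability was read as ATP luminescence.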
# * hit, by the source's call; ? = inconclusive; nt = no result given; [ ] = remark or other dose. Unless noted, the call rests on the fitted dose curve; in most records, active means well fitted curve in the direction sought with a large enough effect; inconclusive means small, poorly fitted or top-dose-only effect, or another doubt; inactive means no such curve, though single readings can be large; an effect the other way counts as inactive or inconclusive. On the % scale 0 is the no-effect control and ±100 the full control effect.
SMILES,TDP1 cell noCPT,IL-1B inflam inh,ELG1 repair inh,Giardia kill,TDP1 inh,TDP1 cell CPT
COc1ccc(S(=O)(=O)n2cnc3ccccc32)cc1OC,-1%,12,2%,17,nt,0%
Cc1ccccc1NC(=O)c1sc(NC(=O)COc2ccccc2)c(C#N)c1C,18µM*,2,23µM*,-9,3%,?
CC(C)NC(=S)N1CCN(c2ncccn2)CC1,-6%,7,?,5,0%,-6%
O=C(CSc1nnnn1-c1ccc(F)cc1F)Nc1ccccc1F,-2%,20,0%,23,2%,2%
CCOC(=O)c1ccc(NC(=O)C(CC)Sc2nnc3c4ccccc4n(C)c3n2)cc1 (stereo unspecified),18µM*,nt,nt,nt,0%,16µM*
CCN1CCN(CCNC(=O)c2ccc3c(c2)N(Cc2ccc(F)cc2)C(=O)c2ccccc2S3=O)CC1 (stereo unspecified),?,-22,11%,?,7%,-30%
CCCCNc1sc(S(=O)(=O)CC)nc1S(=O)(=O)c1ccc(C)cc1,23µM*,nt,nt,nt,5%,?
CCCn1c(N)c(C(=O)CSc2nc(C)cs2)c(=O)[nH]c1=O,15µM*,-11,-23%,9,2%,?
CCN(CC)S(=O)(=O)c1ccc(OC)c(NC(=O)CSc2cc(C)ccc2C)c1,?,13,?,-5,2%,?
Cc1ccc(CNC(=O)C(=O)NCC2OCCN2S(=O)(=O)c2ccc(Cl)cc2)cc1 (stereo unspecified),?,1,nt,-16,nt,?
CCc1cccc(C)c1NC(=O)CSc1nc2ccncc2[nH]1,?,39,7%,-3,2%,?
Cc1ccc(C)c(N2CCN(C(=O)Cn3ncc4c([nH]c5ccc(C)cc54)c3=O)CC2)c1,13µM*,6,?,-1,1%,15µM*
CC(=O)c1ccc(NC(=O)C2CCCN(S(=O)(=O)c3ccc(Br)s3)C2)cc1 (stereo unspecified),-6%,nt,nt,nt,-5%,-5%
CCCCN(C)C(=O)Cn1ncc2c([nH]c3ccc(C)cc32)c1=O,?,nt,nt,nt,-1%,?
O=c1c2ccccc2nnn1-c1ccccc1,-21%,-1,nt,-21,nt,-1%
COc1ccc(CCNC(=O)C2CCN(S(=O)(=O)c3ccc4nc5c(c(C(=O)O)c4c3)CCCC5)CC2)cc1OC,18%,-9,-4%,1,3%,-2%
CCc1ccccc1S(=O)(=O)Cc1ccc(C(=O)NCCc2ccc(Cl)cc2)o1,18µM*,nt,nt,nt,5%,?
S=C1NCCOCCNC(=S)NCCOCCOCCN1,-4%,3,4%,-5,8%,-3%
Cc1ccc(CNC(=O)CCCCCn2c(=O)[nH]c3ccccc3c2=O)cc1,0.82µM*,nt,nt,nt,1%,0.65µM*
CO[C@@H]1COC(=O)C/C=C\[C@H](C)COC(=O)[C@H](C)NC(=O)C/C=C\[C@H]1C,nt,nt,nt,nt,4%[21 µM],nt
CCC(C)Nc1nc(-c2cccc(OC)c2O)nc2ccccc12 (stereo unspecified),?,-74*,18%,-14,12%,?
Cc1ccc(Nc2nnc(SCC(=O)Nc3cccc(S(=O)(=O)NC4=NCCCCC4)c3)s2)c(C)c1,26µM*,?,?,-4,-1%,?
CC(C)Cn1c(-c2ccc(Br)cc2)c[nH]c1=S,15µM*,-10,-3%,-3,5%,16µM*
CCC1(C)Cc2c(sc3nnn(CC(=O)Nc4ccccc4C)c(=O)c23)CO1 (stereo unspecified),?,14,10µM*,-3,5%,?
CC1(C)CC(=O)C2=C(C1)N(c1ccc(F)cc1)C(=O)C2(NC(=O)c1ccccc1)C(F)(F)F (stereo unspecified),nt,nt,-1%,nt,-3%,nt
SMILES,TDP1 cell noCPT,IL-1B inflam inh,ELG1 repair inh,Giardia kill,TDP1 inh,TDP1 cell CPT
O=C(NNC(=O)c1cccs1)c1ccccn1,?,5,nt,nt,nt,16µM*
COc1ccc(CCC(=O)NCc2ccccc2Cl)cc1OC,3%,10,2%,-7,nt,-7%
Cc1oc2c(c1C(=O)Nc1cccc3ccccc13)CCCC2,13µM*,3,-3%,14,1%,10µM*
Cc1ccc(C)c(NCC(=O)c2ccc(Cl)cc2)c1,?,-24,8%,20,5%,?
Cc1ccccc1Cn1nc(C)c(NC(=O)C2(C)CC2(Cl)Cl)c1C (stereo unspecified),-4%,-1,-8%,1,4%,-14%
CCOc1ccc2cc(C#N)c(SCC(=O)N3CCC(C)CC3)nc2c1,21µM*,-3,?,-7,3%,?
CCC(Sc1nc2n[nH]c(C)c2c(=N)n1-c1cc(Cl)ccc1C)C(=O)N1CCOCC1 (stereo unspecified),12µM*,-14,-23%,16,0%,?
CCOC(=O)c1sc(NC(=O)CSc2n[nH]c(-c3ccncc3)n2)c(C#N)c1C,?,41,18µM*,-2,-7%,?
COc1cccc(OCc2cc(C(=O)N3CCC(c4ccncc4)CC3)no2)c1,8.2µM*,-20,?,-11,4%,15µM*
COc1ccc(/C=C(\C)C(=O)NO)cc1,-16%,nt,nt,nt,nt,2%
Cc1cc(C)cc(C(=O)n2nc(C)c(S(=O)(=O)N3CCCCCC3)c2C)c1,-9%,nt,nt,nt,-8%,-11%
CCOc1ccc(Nc2nc(N)c([N+](=O)[O-])c(N3CCOCC3)n2)cc1,?,-13,-19%,9,nt,-3%
CCOC(=O)c1cc(OCC)c2c(ccc3ccccc32)n1,?,18,nt,nt,nt,-26%
Cc1ccccc1NC(=O)COC(=O)CCC(=O)c1cccs1,-16%,-9,15%,-12,5%,4%
O=Cc1s/c(=N\S(=O)(=O)c2ccccc2)n(CCCCl)c1Cl,0.73µM*,-102*,?,-3,6%,0.52µM*
C[C@H]1C[C@H]2[C@@H]3CCC4=CC(=O)C=C[C@]4(C)[C@@]3(F)[C@@H](O)C[C@]2(C)[C@@]1(O)C(=O)CO,-11%,-59*,nt,27,2%,-11%
COc1cccc(-c2c(-c3cc(OC)cc(OC)c3)n(C)c3ccc(-c4cnc(OC)nc4)cc23)c1,15µM*,-4,?,-13,2%,?
